# The sample as a whole holds a higher share of the strongest signals than the screen did.
# Columns and labels:
# Experiment in all cases: glycan array binding signal (z-score within array); higher = stronger binding
# Conditions in all cases: glycan notation: IUPAC condensed, linker removed
# [1] = molecular target: Fuc(a1-2)[GalNAc(a1-3)]Gal(b1-4)GlcNAc
# Outline: (§1)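 Negative Z-scores can be read as non-binding. The Z-score is calculated within each array and then averaged across arrays of one protein sequence at different concentrations or buffers and across linkers. Arrays, 3228 in all, were curated from the Consortium for Functional Glycomics database and kept only where the protein sequence was available.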
# [2] = molecular target: Gal(a1-3)Gal(b1-4)Glc
# Outline: as §1
# [3] = molecular target: Gal(a1-3)Gal(b1-4)[Fuc(a1-3)]GlcNAc
# Outline: as §1
# [4] = molecular target: Gal(b1-3)[Fuc(a1-4)]GlcNAc
# Outline: as §1
# [5] = molecular target: Gal(b1-4)Glc6S
# Outline: as §1
# [6] = molecular target: Glc(b1-4)Glc
# Outline: as §1
# [7] = molecular target: GlcNAc(a1-6)Gal(b1-4)GlcNAc
# Outline: as §1
# [8] = molecular target: GlcNAc(b1-2)Man(a1-3)[GlcNAc(b1-2)Man(a1-6)]Man(b1-4)GlcNAc(b1-4)GlcNAc
# Outline: as §1
# [9] = molecular target: GlcNAc(b1-3)Gal(b1-4)Glc
# Outline: as §1
# [10] = molecular target: GlcNAc(b1-3)Gal(b1-4)GlcNAc
# Outline: as §1
# [11] = molecular target: Man(a1-2)Man(a1-3)[Man(a1-2)Man(a1-6)]Man(a1-6)[Man(a1-2)Man(a1-2)Man(a1-3)]Man
# Outline: as §1
# [12] = molecular target: Neu5Ac(a2-3)Gal(b1-3)[Fuc(a1-4)]GlcNAc(b1-3)Gal(b1-4)[Fuc(a1-3)]GlcNAc
# Outline: as §1
# [13] = molecular target: Neu5Ac(a2-3)Gal(b1-3)[Neu5Ac(a2-6)]GalNAc
# Outline: as §1
# [14] = molecular target: Neu5Ac(a2-3)Gal(b1-4)GlcNAc(b1-2)Man(a1-3)[Neu5Ac(a2-6)Gal(b1-4)GlcNAc(b1-2)Man(a1-6)]Man(b1-4)GlcNAc(b1-4)GlcNAc
# Outline: as §1
# [15] = molecular target: Neu5Ac(a2-3)Gal(b1-4)GlcNAc(b1-3)Gal(b1-3)GlcNAc
# Outline: as §1
# [16] = molecular target: Neu5Ac(a2-3)[GalNAc(b1-4)]Gal(b1-4)Glc
# Outline: as §1
# [17] = molecular target: Neu5Ac(a2-6)Gal
# Outline: as §1
# [18] = molecular target: Neu5Ac(a2-8)Neu5Ac
# Outline: as §1
# [19] = molecular target: Neu5Ac(a2-8)Neu5Ac(a2-8)Neu5Ac(a2-3)[GalNAc(b1-4)]Gal(b1-4)Glc
# Outline: as §1
# [20] = molecular target: Neu5Ac(b2-6)Gal(b1-4)GlcNAc
# Outline: as §1
# [21] = molecular target: Gal(a1-3)Gal(b1-3)Glc
# Outline: as §1
# [22] = molecular target: Gal(a1-4)Gal(b1-4)Gal
# Outline: as §1
# [23] = molecular target: Gal3S(b1-3)GlcNAc
# Outline: as §1
# [24] = molecular target: Gal6S(b1-4)Glc
# Outline: as §1
# [25] = molecular target: GlcA(b1-3)Gal
# Outline: as §1
# [26] = molecular target: GlcA(b1-6)Gal
# Outline: as §1
# [27] = molecular target: GlcNAc(b1-3)[GlcNAc(b1-6)]GlcNAc
# Outline: as §1
# [28] = molecular target: GlcNAc(b1-4)GlcNAc(b1-4)GlcNAc(b1-4)GlcNAc(b1-4)GlcNAc
# Outline: as §1
# [29] = molecular target: Neu5Ac(a2-3)Gal(b1-4)[Fuc(a1-3)]GlcNAc
# Outline: as §1
# [30] = molecular target: Neu5Ac(a2-3)Gal(b1-4)[Fuc(a1-3)]GlcNAc(b1-3)Gal
# Outline: as §1
# [31] = molecular target: Neu5Ac(a2-3)GalNAc(b1-4)GlcNAc
# Outline: as §1
# [32] = molecular target: Neu5Ac(a2-3)[Neu5Ac(a2-6)]GalNAc
# Outline: as §1
# [33] = molecular target: Neu5Ac(a2-6)Gal(b1-4)GlcNAc(b1-3)Gal(b1-4)[Fuc(a1-3)]GlcNAc(b1-3)Gal(b1-4)[Fuc(a1-3)]GlcNAc
# Outline: as §1
# [34] = molecular target: Neu5Ac(a2-6)GalNAc
# Outline: as §1
binder,measurement,setting,value
"Ficolin A (Rattus norvegicus), Q9WTS8 (protein) MWWPMLWAFPVLLCLCSSQALGQESGACPDVKIVGLGAQDKVAVIQSCPSFPGPPGPKGEPGSPAGRGERGLQGSPGKMGPPGSKGEPGTMGPPGVKGEKGERGTASPLGQKELGDALCRRGPRSCKDLLTRGIFLTGWYTIYLPDCRPLTVLCDMDVDGGGWTVFQRRVDGSINFYRDWDSYKRGFGNLGTEFWLGNDYLHLLTANGNQELRVDLREFQGQTSFAKYSSFQVSGEQEKYKLTLGQFLEGTAGDSLTKHNNMAFSTHDQDNDTNGGKNCAALFHGAWWYHDCHQSNLNGRYLPGSHESYADGINWLSGRGHRYSYKVAEMKIRAS",glycan array binding signal (z-score),[1],-0.02
same,glycan array binding signal (z-score),[2],-0.071
same,glycan array binding signal (z-score),[3],-0.105
same,glycan array binding signal (z-score),[4],-0.069
same,glycan array binding signal (z-score),[5],-0.092
same,glycan array binding signal (z-score),[6],-0.11
same,glycan array binding signal (z-score),[7],17.3
same,glycan array binding signal (z-score),[8],-0.048
same,glycan array binding signal (z-score),[9],-0.056
same,glycan array binding signal (z-score),[10],-0.094
same,glycan array binding signal (z-score),[11],-0.092
same,glycan array binding signal (z-score),[12],-0.064
same,glycan array binding signal (z-score),[13],0.325
same,glycan array binding signal (z-score),[14],-0.027
same,glycan array binding signal (z-score),[15],-0.098
same,glycan array binding signal (z-score),[16],0.265
same,glycan array binding signal (z-score),[17],-0.042
same,glycan array binding signal (z-score),[18],0.58
same,glycan array binding signal (z-score),[19],-0.047
same,glycan array binding signal (z-score),[20],1.16
"TIM-1 (Mus musculus), AAL35774 (protein) MNQIQVFISGLILLLPGAVDSYVEVKGVVGHPVTLPCTYSTYRGITTTCWGRGQCPSSACQNTLIWTNGHRVTYQKSSRYNLKGHISEGDVSLTIENSVESDSGLYCCRVEIPGWFNDQKVTFSLQVKPEIPTRPPTRPTTTRPTATGRPTTISTRSTHVPTSIRVSTSTPPTSTHTWTHKPEPTTFCPHETTAEVTGIPSHTPTDWNGTVTSSGDTWSNHTEAIPPGKPQKNPTKGFYVGICIAALLLLLLVSTVAITRYILMKRKSASLSVVAFRVSKIEALQNAAVVHSRAEDNIYIVEDRP",glycan array binding signal (z-score),[1],-0.268
same,glycan array binding signal (z-score),[21],-0.335
same,glycan array binding signal (z-score),[3],2.6
same,glycan array binding signal (z-score),[22],1.46
same,glycan array binding signal (z-score),[23],-0.247
same,glycan array binding signal (z-score),[24],-0.128
same,glycan array binding signal (z-score),[25],2.46
same,glycan array binding signal (z-score),[26],2.12
same,glycan array binding signal (z-score),[27],-0.61
same,glycan array binding signal (z-score),[28],1.29
same,glycan array binding signal (z-score),[29],-0.451
same,glycan array binding signal (z-score),[30],-0.414
same,glycan array binding signal (z-score),[31],-0.411
same,glycan array binding signal (z-score),[16],-0.433
same,glycan array binding signal (z-score),[32],0.386
same,glycan array binding signal (z-score),[33],-0.125
same,glycan array binding signal (z-score),[34],-0.529

# From the supplement of paper PMC8728848
